Holding throughout (assay): DAPPL (digital affinity profiling via proximity ligation, sequencing); 10 mM Tris-HCl pH 7.5, 50 mM NaCl, 1 mM DTT, 4% glycerol, room temperature, 30 min; GST-TFs on glutathione beads, 16-mer random dsDNA library, 0.1% formaldehyde crosslink after washing; high values mean tight binding
Holding throughout (conditions): protein: recombinant; tags: N-terminal GST; dsDNA, one strand shown

For one test, the target named is T1, FLI1 (Homo sapiens, UniProt Q01543 1-452).
T1 sequence: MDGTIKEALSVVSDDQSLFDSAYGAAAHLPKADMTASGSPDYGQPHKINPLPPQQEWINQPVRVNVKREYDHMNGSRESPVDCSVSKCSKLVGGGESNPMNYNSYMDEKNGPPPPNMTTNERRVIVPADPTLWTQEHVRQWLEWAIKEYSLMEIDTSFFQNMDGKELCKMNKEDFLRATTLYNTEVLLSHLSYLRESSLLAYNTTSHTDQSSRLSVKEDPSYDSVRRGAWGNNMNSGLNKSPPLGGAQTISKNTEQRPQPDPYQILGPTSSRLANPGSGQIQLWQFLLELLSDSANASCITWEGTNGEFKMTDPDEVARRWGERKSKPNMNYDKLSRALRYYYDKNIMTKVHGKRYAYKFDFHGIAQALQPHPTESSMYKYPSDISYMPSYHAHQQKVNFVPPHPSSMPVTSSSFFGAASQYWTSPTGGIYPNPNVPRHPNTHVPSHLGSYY
The essentials: (§1)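 Pools of DNA-barcoded human transcription factors, expressed in yeast as GST fusions on glutathione beads and combined with a tag-only sample, were incubated with 200 nmole of a 16-mer random double-stranded DNA library. Incubation took 30 min at room temperature in Tris/NaCl/DTT/glycerol buffer and was followed by washing, 0.1% formaldehyde crosslinking, proximity ligation (BsaI/T4 ligase, 1 h, 37 °C), PCR amplification and sequencing on an Illumina NextSeq500. Binding signal is the ratio of a hexamer's read frequency for a factor to its frequency for the tag-only sample.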

The next test has as its target T2, ELK1 (Homo sapiens, UniProt P19419 1-428).
T2 sequence: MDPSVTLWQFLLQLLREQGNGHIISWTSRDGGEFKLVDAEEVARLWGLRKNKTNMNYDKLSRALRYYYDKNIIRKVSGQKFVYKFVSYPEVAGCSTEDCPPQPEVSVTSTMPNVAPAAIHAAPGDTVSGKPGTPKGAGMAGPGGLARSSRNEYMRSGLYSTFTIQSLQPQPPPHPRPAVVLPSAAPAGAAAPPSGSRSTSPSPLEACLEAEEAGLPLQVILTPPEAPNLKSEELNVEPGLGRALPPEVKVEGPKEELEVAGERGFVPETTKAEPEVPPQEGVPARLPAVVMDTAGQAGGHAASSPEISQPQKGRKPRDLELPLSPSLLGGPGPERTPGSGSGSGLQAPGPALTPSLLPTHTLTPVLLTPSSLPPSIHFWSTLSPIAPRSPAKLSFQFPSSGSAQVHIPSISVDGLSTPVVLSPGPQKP
The method, boiled down:
as §1

The target in a further test is T3, GABPA (Homo sapiens, UniProt Q06546 1-454).
T3 sequence: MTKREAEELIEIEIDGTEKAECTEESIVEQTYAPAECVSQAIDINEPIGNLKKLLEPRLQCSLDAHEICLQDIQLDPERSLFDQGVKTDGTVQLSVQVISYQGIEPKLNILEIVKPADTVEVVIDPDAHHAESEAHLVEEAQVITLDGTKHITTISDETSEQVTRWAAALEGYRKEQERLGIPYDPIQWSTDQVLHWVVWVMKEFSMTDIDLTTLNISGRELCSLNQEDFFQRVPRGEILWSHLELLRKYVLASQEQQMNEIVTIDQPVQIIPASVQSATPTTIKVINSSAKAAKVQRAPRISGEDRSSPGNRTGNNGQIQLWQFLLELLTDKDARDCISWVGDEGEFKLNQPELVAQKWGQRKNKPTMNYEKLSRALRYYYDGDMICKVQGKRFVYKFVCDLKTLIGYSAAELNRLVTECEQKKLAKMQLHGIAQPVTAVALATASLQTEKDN
The method, boiled down: as §1

The target of a further test is T4, ERG (Homo sapiens, UniProt P11308 1-479).
T4 sequence: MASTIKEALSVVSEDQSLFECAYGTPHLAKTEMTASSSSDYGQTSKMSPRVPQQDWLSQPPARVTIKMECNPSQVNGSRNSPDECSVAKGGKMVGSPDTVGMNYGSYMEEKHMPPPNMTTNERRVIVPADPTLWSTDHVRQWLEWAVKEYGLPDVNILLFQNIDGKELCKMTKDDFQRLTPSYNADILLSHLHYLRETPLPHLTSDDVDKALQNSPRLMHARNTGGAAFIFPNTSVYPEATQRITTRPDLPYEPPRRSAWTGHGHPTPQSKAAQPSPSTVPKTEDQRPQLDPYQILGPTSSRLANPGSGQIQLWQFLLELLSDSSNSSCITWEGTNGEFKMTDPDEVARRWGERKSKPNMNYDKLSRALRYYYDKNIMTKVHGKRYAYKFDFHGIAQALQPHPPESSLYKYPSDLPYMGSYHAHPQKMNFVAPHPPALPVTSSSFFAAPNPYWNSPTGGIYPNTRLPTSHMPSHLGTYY
The method, boiled down:
as §1

The target of a further test is ELF1 (Homo sapiens, UniProt P32519 1-619). The essentials:
as §1

For a further test, the target named is T5, EHF (Homo sapiens, UniProt Q9NZC4 1-300).
T5 sequence: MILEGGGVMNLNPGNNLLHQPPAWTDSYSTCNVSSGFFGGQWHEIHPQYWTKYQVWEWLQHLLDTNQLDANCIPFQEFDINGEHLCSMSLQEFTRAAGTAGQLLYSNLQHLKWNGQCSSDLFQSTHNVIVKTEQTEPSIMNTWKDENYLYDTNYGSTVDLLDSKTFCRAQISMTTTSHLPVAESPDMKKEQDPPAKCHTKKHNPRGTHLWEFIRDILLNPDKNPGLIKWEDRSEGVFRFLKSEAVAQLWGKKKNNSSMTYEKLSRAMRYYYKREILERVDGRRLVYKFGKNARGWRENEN
The method, boiled down:
as §1

In a further test the target is SPI1 (Homo sapiens, UniProt P17947 1-270). The essentials:
as §1

In the next test the target is SPIB (Homo sapiens, UniProt Q01892 1-262). The essentials: as §1
Another test addresses T6, ELK3 (Homo sapiens, UniProt P41970 1-407).
T6 sequence: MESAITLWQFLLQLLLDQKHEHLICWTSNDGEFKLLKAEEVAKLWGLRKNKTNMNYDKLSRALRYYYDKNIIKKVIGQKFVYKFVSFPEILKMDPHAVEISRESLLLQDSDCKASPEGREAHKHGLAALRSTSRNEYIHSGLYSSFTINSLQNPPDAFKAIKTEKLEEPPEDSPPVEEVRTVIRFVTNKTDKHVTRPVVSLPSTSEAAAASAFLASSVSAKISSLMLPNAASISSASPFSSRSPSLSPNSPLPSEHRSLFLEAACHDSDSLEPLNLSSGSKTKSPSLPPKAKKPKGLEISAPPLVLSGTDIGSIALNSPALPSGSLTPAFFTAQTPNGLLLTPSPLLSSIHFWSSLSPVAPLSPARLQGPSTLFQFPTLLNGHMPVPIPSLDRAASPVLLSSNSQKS
The essentials:
as §1

Chain of ELF1 (P32519 whole entry): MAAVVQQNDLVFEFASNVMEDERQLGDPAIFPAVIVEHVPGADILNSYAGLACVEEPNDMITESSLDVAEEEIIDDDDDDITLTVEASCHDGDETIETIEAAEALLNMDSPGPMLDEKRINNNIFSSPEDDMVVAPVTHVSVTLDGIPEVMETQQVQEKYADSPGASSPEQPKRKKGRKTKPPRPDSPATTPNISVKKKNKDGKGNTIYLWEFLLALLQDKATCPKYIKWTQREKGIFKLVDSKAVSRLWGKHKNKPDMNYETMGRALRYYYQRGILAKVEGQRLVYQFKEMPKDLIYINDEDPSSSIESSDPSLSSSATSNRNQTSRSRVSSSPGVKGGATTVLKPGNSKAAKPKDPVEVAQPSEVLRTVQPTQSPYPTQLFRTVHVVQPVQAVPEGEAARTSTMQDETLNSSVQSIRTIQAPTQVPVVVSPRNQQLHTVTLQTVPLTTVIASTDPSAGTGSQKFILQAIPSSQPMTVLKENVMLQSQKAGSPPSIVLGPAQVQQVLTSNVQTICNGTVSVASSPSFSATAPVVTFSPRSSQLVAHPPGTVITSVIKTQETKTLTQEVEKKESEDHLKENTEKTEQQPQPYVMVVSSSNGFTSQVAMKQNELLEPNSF
Chain of SPIB (Q01892 whole entry): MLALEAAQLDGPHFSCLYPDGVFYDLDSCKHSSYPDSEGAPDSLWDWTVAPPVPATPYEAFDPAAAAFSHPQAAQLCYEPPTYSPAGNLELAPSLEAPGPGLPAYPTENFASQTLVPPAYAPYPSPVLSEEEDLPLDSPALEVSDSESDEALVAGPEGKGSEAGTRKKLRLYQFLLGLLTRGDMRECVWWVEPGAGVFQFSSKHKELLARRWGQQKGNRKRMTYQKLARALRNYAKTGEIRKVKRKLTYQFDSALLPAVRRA

TCACCT: the binding signal is 1.25 fold enrichment (6-mer frequency, TF over GST control) with FLI1; 1.31 fold enrichment (6-mer frequency, TF over GST control) with ELK1; 1.27 fold enrichment (6-mer frequency, TF over GST control) with GABPA; 1.23 fold enrichment (6-mer frequency, TF over GST control) with ERG; 1.2 fold enrichment (6-mer frequency, TF over GST control) in the test with ELF1; 1.21 fold enrichment (6-mer frequency, TF over GST control) in the test with EHF. Moreover, the binding signal is 1.21 fold enrichment (6-mer frequency, TF over GST control) in the test with SPI1; 1.13 fold enrichment (6-mer frequency, TF over GST control) with SPIB; 1.22 fold enrichment (6-mer frequency, TF over GST control) with ELK3.
Turning to CGTTAA, the binding signal with FLI1 was 1.12 fold enrichment (6-mer frequency, TF over GST control); in the test with ELK1, 1.17 fold enrichment (6-mer frequency, TF over GST control); with GABPA it was 1.11 fold enrichment (6-mer frequency, TF over GST control); with ERG, 1.17 fold enrichment (6-mer frequency, TF over GST control); in the test with ELF1 it was 1.14 fold enrichment (6-mer frequency, TF over GST control); in the test with EHF, 1.1 fold enrichment (6-mer frequency, TF over GST control). For the same sequence, the binding signal in the test with SPI1 is 1.1 fold enrichment (6-mer frequency, TF over GST control); in the test with SPIB it was 1.13 fold enrichment (6-mer frequency, TF over GST control); in the test with ELK3 it was 1.21 fold enrichment (6-mer frequency, TF over GST control).
For the sequence TCTCTG, the binding signal with FLI1 was 1.67 fold enrichment (6-mer frequency, TF over GST control); with ELK1, 1.67 fold enrichment (6-mer frequency, TF over GST control); in the test with GABPA, 1.47 fold enrichment (6-mer frequency, TF over GST control); with ERG it was 1.56 fold enrichment (6-mer frequency, TF over GST control); with ELF1 it was 1.66 fold enrichment (6-mer frequency, TF over GST control); with EHF, 1.62 fold enrichment (6-mer frequency, TF over GST control). Besides, the binding signal is 1.52 fold enrichment (6-mer frequency, TF over GST control) with SPI1; 1.5 fold enrichment (6-mer frequency, TF over GST control) with SPIB; 1.52 fold enrichment (6-mer frequency, TF over GST control) with ELK3.
Regarding GGTCTC, the binding signal was 2.92 fold enrichment (6-mer frequency, TF over GST control) with FLI1; 2.66 fold enrichment (6-mer frequency, TF over GST control) in the test with ELK1; 2.5 fold enrichment (6-mer frequency, TF over GST control) in the test with GABPA; 2.46 fold enrichment (6-mer frequency, TF over GST control) with ERG; 2.74 fold enrichment (6-mer frequency, TF over GST control) with ELF1; 2.55 fold enrichment (6-mer frequency, TF over GST control) with EHF. Further, the binding signal was 2.89 fold enrichment (6-mer frequency, TF over GST control) in the test with SPI1; 2.59 fold enrichment (6-mer frequency, TF over GST control) with SPIB; 2.2 fold enrichment (6-mer frequency, TF over GST control) in the test with ELK3.
As to GATTCA, the binding signal is 1.11 fold enrichment (6-mer frequency, TF over GST control) with FLI1; 1.15 fold enrichment (6-mer frequency, TF over GST control) in the test with ELK1; 1.17 fold enrichment (6-mer frequency, TF over GST control) with GABPA; 1.11 fold enrichment (6-mer frequency, TF over GST control) with ERG; 1.17 fold enrichment (6-mer frequency, TF over GST control) in the test with ELF1; 1.18 fold enrichment (6-mer frequency, TF over GST control) in the test with EHF. The binding signal is 1.16 fold enrichment (6-mer frequency, TF over GST control) with SPI1; 1.04 fold enrichment (6-mer frequency, TF over GST control) with SPIB; 1.1 fold enrichment (6-mer frequency, TF over GST control) with ELK3.
Regarding TTCAAA, the binding signal with FLI1 was 1.23 fold enrichment (6-mer frequency, TF over GST control); with ELK1, 1.23 fold enrichment (6-mer frequency, TF over GST control); with GABPA it was 1.4 fold enrichment (6-mer frequency, TF over GST control); with ERG it was 1.2 fold enrichment (6-mer frequency, TF over GST control); in the test with ELF1, 1.34 fold enrichment (6-mer frequency, TF over GST control); with EHF, 1.24 fold enrichment (6-mer frequency, TF over GST control). The binding signal with SPI1 was 1.26 fold enrichment (6-mer frequency, TF over GST control); with SPIB it was 1.3 fold enrichment (6-mer frequency, TF over GST control); with ELK3, 1.36 fold enrichment (6-mer frequency, TF over GST control).
As to TATTCT, the binding signal was 1.45 fold enrichment (6-mer frequency, TF over GST control) with FLI1; 1.28 fold enrichment (6-mer frequency, TF over GST control) with ELK1; 1.43 fold enrichment (6-mer frequency, TF over GST control) with GABPA; 1.31 fold enrichment (6-mer frequency, TF over GST control) with ERG; 1.33 fold enrichment (6-mer frequency, TF over GST control) in the test with ELF1; 1.39 fold enrichment (6-mer frequency, TF over GST control) with EHF. For the same sequence, the binding signal with SPI1 is 1.31 fold enrichment (6-mer frequency, TF over GST control); with SPIB it was 1.19 fold enrichment (6-mer frequency, TF over GST control); in the test with ELK3, 1.33 fold enrichment (6-mer frequency, TF over GST control).
As to ATGTCT, the binding signal with FLI1 is 1.21 fold enrichment (6-mer frequency, TF over GST control); with ELK1 it was 1.28 fold enrichment (6-mer frequency, TF over GST control); in the test with GABPA, 1.36 fold enrichment (6-mer frequency, TF over GST control); with ERG, 1.22 fold enrichment (6-mer frequency, TF over GST control); in the test with ELF1, 1.29 fold enrichment (6-mer frequency, TF over GST control); with EHF it was 1.13 fold enrichment (6-mer frequency, TF over GST control). Further, the binding signal in the test with SPI1 is 1.32 fold enrichment (6-mer frequency, TF over GST control); in the test with SPIB it was 1.3 fold enrichment (6-mer frequency, TF over GST control); in the test with ELK3, 1.18 fold enrichment (6-mer frequency, TF over GST control).

For the origin of these results see PMC7862700, “An all-to-all approach to the identification of sequence-specific readers for epigenetic DNA modifications on cytosine”.
